Source: PubChem BioAssay (NCATS)
Records with an inconclusive call do not appear. Active and inactive are the calls of the source. Calls follow the shape of the dose curve; as a rule, active = well fitted cell-killing curve with a large enough effect; inconclusive = small, poorly fitted or top-dose-only effect, or effect the other way; inactive = no such curve, though single readings can be large or run the other way.

Assay: Quantitative High-Throughput drug screen in 47 multiple myeloma cell lines against the NCATS MIPE library collection: OCIMY5_PLB cell viability assay (AID 1918988); also: nearly all actives have a fitted effect of over 65% in size
Conditions: OCI-MY5 myeloma viability, ATP luminescence, 48 h; series mostly up to 45.8 µM; viability, % of control: at the top concentration
Source text: PI: Beverly A. Mock Ph.D.
Laboratory of Cancer Biology and Genetics,
Center for Cancer Research, National Cancer Institute,
National Institute of Health, Bethesda, Maryland
Drug resistance and disease progression are common in multiple myeloma (MM) patients, underscoring the need for new therapeutic combinations. […] We hypothesized that effective combinations would reduce MYC expression and enhance p16 activity. […] These preclinical data identify potentially useful drug combinations for evaluation in drug-resistant MM and reveal potential mechanisms of combined drug sensitivity.
Described herein is the primary MIPE qHTS used to cherrypick compounds. Validated compounds were then further tested for potential synergistic activiy.
[1] Peat TJ, Gaikwad SM, Dubois W, Gyabaah-Kessie N, Zhang S, Gorjifard S, Phyo Z, Andres M, Hughitt VK, Simpson RM, Miller MA, Girvin AT, Taylor A, Williams D, D'Antonio N, Zhang Y, Rajagopalan A, Flietner E, Wilson K, Zhang X, Shinn P, Klumpp-Thomas C, McKnight C, Itkin Z, Chen L, Kazandijian D, Zhang J, Michalowski AM, Simmons JK, Keats J, Thomas CJ, Mock BA. Drug combinations identified by high-throughput screening promote cell cycle transition and upregulate Smad pathways in myeloma. Cancer Lett. 2023 Aug 1;568:216284. doi: 10.1016/j.canlet.2023.216284. Epub 2023 Jun 24. PMID: 37356470; PMCID: PMC10408729.
SEQUENCE No. (e.g., 1, 2, 3, etc.); […] (e.g., Cells, Incubation, Reagent, etc.); VALUE and DESCRIPTION.
1; Cells; 5 uL; white, solid bottom 1536-well Greiner assay plate.
2; Compounds; 23 nL; Kalypsis pin tool (Wako USA) equipped with a 1536-well pin head to transfer to the assay plates.
3; Incubation; 48 hours; 37C incubation.
4; Reagent;5uL; CellTiter Glo (Promega).
5; Detector; 425V; Luminescence; Viewlux PerkinElmer.
NOTES (numbers refer to Sequence numbers above)
1. The cell-based screening methods employed in this study were like those previously published. Briefly, the corresponding myeloma cell lines were screened in 1,536-well plates with 500 cells, 5-uL per well for inhibition of cell viability (assessed by measuring ATP levels with CellTiterGlo).
2. NCATS MIPE 4.0 library of approved and investigational drugs were added using the Kalypsis pin tool. Wells treated with DMSO only for 100% viability and media only for 0% viability were used as controls.
3. The assay plates were covered and incubated for 48 hours in a 37C, 5% CO2 incubator with controlled humidity.
4. After 48 hours, CellTilter-GloTM luminescent substrate mix (Promega) reagent was added to the assay plate and plates we incubated for 5 min at room temperature.
5. Signal was measured as median relative luminescence units on a ViewLux (PerkinElmer) multiplate reader.
[1] Heske CM, Davis MI, Baumgart JT, Wilson K, Gormally MV, Chen L, Zhang X, Ceribelli M, Duveau DY, Guha R, Ferrer M, Arnaldez FI, Ji J, Tran HL, Zhang Y, Mendoza A, Helman LJ, Thomas CJ. Matrix Screen Identifies Synergistic Combination of PARP Inhibitors and Nicotinamide Phosphoribosyltransferase (NAMPT) Inhibitors in Ewing Sarcoma. Clin Cancer Res. 2017 Dec 1;23(23):7301-7311. doi: 10.1158/1078-0432.CCR-17-1121. Epub 2017 Sep 12. PMID: 28899971; PMCID: PMC6636827.
Potency is read from the fitted curve at half-maximal effect.

SMILES	Potency	viability, % of control
O=C1Cc2cc(CCN3CCN(c4nsc5ccccc45)CC3)c(Cl)cc2N1	37.2 µM (active)	–
NC(=O)NO	0.235 µM (active)	–
CN1CCN2c3ccccc3Cc3ccccc3C2C1 (stereo not given)	23.5 µM (active)	–
CC(C)NCC(O)COc1ccc(CCOCC2CC2)cc1 (stereo not given)	–	175% (inactive)
CS(=O)(=O)Nc1ccc([N+](=O)[O-])cc1Oc1ccccc1	11.8 µM (active)	–
O=C1c2c(O)ccc(O)c2C(=O)c2c(NCCNCCO)ccc(NCCNCCO)c21	1.32 µM (active)	–
OCCN(CCO)c1nc(N2CCCCC2)c2nc(N(CCO)CCO)nc(N3CCCCC3)c2n1	23.5 µM (active)	–
CS(=O)(=O)CCNCc1ccc(-c2ccc3ncnc(Nc4ccc(OCc5cccc(F)c5)c(Cl)c4)c3c2)o1	0.0743 µM (active)	–
O=C(Nc1ccc([N+](=O)[O-])cc1Cl)c1cc(Cl)ccc1O	1.66 µM (active)	–
COC(=O)Nc1nc2ccc(C(=O)c3cccs3)cc2[nH]1	0.0021 µM (active)	–
CN(C)C(=O)C(CCN1CCC(O)(c2ccc(Cl)cc2)CC1)(c1ccccc1)c1ccccc1	16.6 µM (active)	–
CC(C(=O)O)c1cccc(C(=O)c2ccccc2)c1 (stereo not given)	20.9 µM (active)	–
NCCc1cnc[nH]1	–	197% (inactive)
COc1ccccc1OCCNCC(O)COc1cccc2[nH]c3ccccc3c12 (stereo not given)	18.7 µM (active)	–
CN1CCN(C2=Nc3cc(Cl)ccc3Nc3ccccc32)CC1	–	133% (inactive)
CC(=O)OCC(CCn1cnc2cnc(N)nc21)COC(C)=O	–	160% (inactive)
CN1CCN(CCCN2c3ccccc3Sc3ccc(Cl)cc32)CC1	26.4 µM (active)	–
O=c1[nH]cc(F)c(=O)[nH]1	–	141% (inactive)
CC#C[C@]1(O)CC[C@H]2[C@@H]3CCC4=CC(=O)CCC4=C3[C@@H](c3ccc(N(C)C)cc3)C[C@@]21C	0.833 µM (active)	–
OCCN1CCN(CCCN2c3ccccc3Sc3ccc(C(F)(F)F)cc32)CC1	20.9 µM (active)	–

SMILES	Potency	viability, % of control
CCC1(C)CC(=O)NC1=O (stereo not given)	–	163% (inactive)
C[C@@H]1CC(=O)NN=C1c1ccc(NN=C(C#N)C#N)cc1	18.7 µM (active)	–
O=C(c1ccc(F)cc1)C1CCN(CCn2c(=O)[nH]c3ccccc3c2=O)CC1	26.4 µM (active)	–
Cc1ccccc1N1C(=O)c2cc(S(N)(=O)=O)c(Cl)cc2NC1C (stereo not given)	–	152% (inactive)
CC(C)C(=O)Nc1ccc([N+](=O)[O-])c(C(F)(F)F)c1	1.48 µM (active)	–
Clc1ccc2c(c1)C(N1CCNCC1)=Nc1ccccc1O2	20.9 µM (active)	–
Cn1cnc2c1c(=O)[nH]c(=O)n2C	14.8 µM (active)	–
CN(C)CCC=C1c2ccccc2C=Cc2ccccc21	14.8 µM (active)	–
CCN1CCCC1CNC(=O)c1cc(S(=O)(=O)CC)c(N)cc1OC (stereo not given)	–	161% (inactive)
CN1C(C(=O)Nc2ccccn2)=C(O)c2ccccc2S1(=O)=O	–	165% (inactive)
CCOC(=O)C(C)(C)Oc1ccc(Cl)cc1	–	186% (inactive)
NC12CC3CC(CC(C3)C1)C2	0.0026 µM (active)	–
CC[C@@]1(O)C(=O)OCc2c1cc1n(c2=O)Cc2cc3c(CN(C)C)c(O)ccc3nc2-1	5.9 µM (active)	–
CNCCCC12CCC(c3ccccc31)c1ccccc12	23.5 µM (active)	–
N[C@@H](Cc1c[nH]c2ccc(O)cc12)C(=O)O	–	164% (inactive)
Nc1c2c(nc3ccccc13)CCCC2	23.5 µM (active)	–
CC(C)NCC(O)c1ccc(O)c(O)c1 (stereo not given)	5.26 µM (active)	–
CN1CCC(=C2c3ccccc3CC(=O)c3sccc32)CC1	23.5 µM (active)	–
CC(CCc1ccc(O)cc1)NCCc1ccc(O)c(O)c1 (stereo not given)	20.9 µM (active)	–
CC(COc1ccccc1)N(CCCl)Cc1ccccc1 (stereo not given)	26.4 µM (active)	–
